This is an account of results in PubChem BioAssay (Tox21).

Results filed as inconclusive are left out. Entries that show only a call come without a potency. Active and inactive are the calls of the source. The call rests on the fitted dose curve; in most records, active means well fitted inhibition curve with a large enough effect in the repeat runs; inconclusive means weak or mixed curves, or effect the other way; inactive means no such curve, though single readings can be large or run the other way.
Potency means the concentration at half of the fitted maximal effect.

The target in this experiment is Nuclear receptor ROR-gamma (Homo sapiens) (UniProt P51449). The experiment can be described thus: qHTS assay to identify small molecule antagonists of the retinoid-related orphan receptor gamma (ROR-gamma) signaling pathway (AID 1159521; further: nearly all actives have a fitted effect of over 50% in size; on activity change, negative = inhibition: top concentration of the series differs between compounds). Particulars: Tet-on RORgamma CHO cells, RORE-luciferase, 16 h; series mostly up to 92.4 µM. From the text: U.S. Tox21 Program National Center for Advancing Translational Sciences [NCATS] NIH Chemical Genomics Center [NCGC] U.S. Environmental Protection Agency [EPA] National Institutes of Environmental Health Sciences [NIEHS] National Toxicology Program [NTP] U.S. Food and Drug Administration [FDA] Tox21 Assay Overview: Nuclear steroid hormone receptors are involved in many biological processes including inflammatory responses, cell proliferation, and apoptosis. Environmental factors or compounds disrupting these nuclear receptor pathways and gene expression may promote susceptibility to immunotoxicants and autoimmune diseases. One important group of these expression factors are the retinoid-related orphan receptors. To assess compounds that may interfere with the retinoid-related orphan receptor gamma (ROR-gamma) transcription factor, a cell-based luciferase assay was used. The CHO cell-based assay utilizes a TET-inducible ROR expression factor and ROR response element-LUC reporter gene. Reporter gene activity was induced using Doxycycline Hyclate and measured after 16 hr incubation. Tet-on ROR gamma CHO cells were used to screen against the Tox21 10K compound library for ROR gamma antagonists by quantification of decreased reporter gene activity in terms of decreased luminescence.
Tox21 Assay Protocol Summary: Tet-on ROR gamma CHO cells were dispensed at 1,000 cells in 4 uL of culture medium per well into white wall/solid bottom 1536-well plates using a Multidrop Combi (Thermo Scientific, Waltham, MA) dispenser. Following incubation at 37 C and 5% CO2 for 4 hr, 23 nL of compounds dissolved in DMSO, positive controls or DMSO only were transferred by a Pintool station (Kalypsys, San Diego, CA) and after 2 hr incubation at 37 C, one ul of 1 uM (final concentration) of Doxycycline Hyclate was added to all the wells by using a Flying Reagent Dispenser (FRD) (Aurora Discovery, San Diego, CA). After 16 hr incubation at 37 C and 5% CO2, 5 uL of ONE-Glo reagent (Promega Corporation, Madison, WI) was added to each assay plate using FRD. After 30 min incubation at room temperature, luminescence was quantified on a ViewLux plate reader (Perkin Elmer, Waltham, MA).
(qHTS replaces the single test concentration by a dilution series.)
As for `Cc1cc2c(s1)Nc1ccccc1N=C2N1CCN(C)CC1`, the Potency entry is “inactive”.
As to `OCc1c2ccccc2cc2ccccc12`, the Potency result was “inactive”.
On to `CC(Oc1c(Cl)cccc1Cl)C1=NCCN1` (stereo not given), for which the Potency entry is “inactive”.
`C=CCCC=C`: the Potency entry was “inactive”.
As for `Nc1ccc(Oc2ccc(N)c(N)c2)cc1`, the Potency result was “inactive”.
For the compound `CCc1cc2cc(OC)c(OC)cc2c(Cc2ccccc2)n1`, the Potency result was “inactive”.
The same measure, in the same setting: the same measure for `Cc1c(C(=O)NCCO)[n+](=O)c2ccccc2n1[O-]`: “inactive”.
Still for that read-out and setting: the entry for `C/C(=N\O)[C@@H](C)NCC(C)(C)CN[C@H](C)/C(C)=N/O` is “inactive”; for `CC(C)O` it is 65.6 µM (active).
`CN1CCN(C2=Nc3cc(F)ccc3Cc3ccccc32)CC1`: the Potency entry is “inactive”.
`CCCCOc1cc(C(=O)NCCN(CC)CC)c2ccccc2n1`: the Potency result is “inactive”.
Take `CCCCCCOc1ccc(N)cc1`: the Potency entry was “inactive”.
Same read-out and setting: the entry for `O=C1Nc2ccc([N+](=O)[O-])cc2C1=O` is “inactive”.
Still for that read-out and setting: the same measure for `ICCc1ccccc1`: 59.9 µM (active).
`CC1(O)CSC(C)(O)CS1` (stereo not given): the Potency entry is “inactive”.
On the same count and under the same terms, the same measure for `O=[N+]([O-])c1nccn1CO[C@@H](CO)[C@H](O)CO`: “inactive”; for `Cc1ccc(C(C)C)cc1O`: “inactive”.
With `CCCCCCCCOC(=O)CCCCCCCCC(=O)OCCCCCCCC`, the Potency entry is “inactive”.
Same read-out and setting: the same measure for `O=C1CCCCCCCCCCC(=O)OCCO1`: “inactive”; for `CC1=NN(c2cc(Cl)c(S(=O)(=O)O)cc2Cl)C(=O)C1N=Nc1ccc(S(=O)(=O)O)cc1` (stereo not given): “inactive”.
With `O=C(O)c1ccccc1Nc1cc(Cl)ccc1C(=O)O`, the activity change, negative = inhibition was -10.7% [at 19 µM] (inactive).
Consider `Cc1ccc(C=O)s1`, for which the Potency result was “inactive”.
For the compound `CCCCCCCCCCCCOCCOS(=O)(=O)O`, the Potency result is “inactive”.
On the same count and under the same terms, the same measure for `CC(=O)Oc1cc(C(C)C)c(OCCN(C)C)cc1C`: “inactive”.
With `CC1(C)O[C@@H]2C[C@H]3[C@@H]4CCC5=CC(=O)CC[C@]5(C)[C@@]4(F)[C@@H](O)C[C@]3(C)[C@]2(C(=O)CCl)O1`, the Potency was 13.3 µM (active).
Still for that read-out and setting: the entry for `CCCC1CCC(=O)O1` (stereo not given) is “inactive”; for `CCN(O)CC` it is “inactive”.
Regarding `Cc1c(N)cccc1N`, the Potency result was “inactive”.
As for `C[C@]12C(=O)OC(=O)[C@H]1[C@H]1C=C[C@@H]2C1`, the Potency result is “inactive”.
The same measure, in the same setting: the entry for `COc1ccccc1OCC(O)COC(N)=O` (stereo not given) is “inactive”; for `CCOc1ccccc1N` it is 54.1 µM (active).
The same measure, in the same setting: the entry for `CC1=C2[C@H](/C=C(\C)C(=O)O)CC[C@@H](C)[C@H]2CC1` is “inactive”.
The same measure, in the same setting: the entry for `O=c1[nH]cnc2c1ncn2[C@@H]1O[C@H](CO)[C@@H](O)[C@H]1O` is “inactive”; for `CC(C)CC(=O)OCc1ccccc1` it is “inactive”.
Regarding `Cc1nc(-c2ccccn2)ncc1C(=O)Nn1cc(C)c2cc(F)ccc21`, the Potency entry is “inactive”.
On the same count and under the same terms, the same measure for `CC(C)=CCC[C@](C)(O)[C@@H]1CC=C(C)CC1`: “inactive”; for `CC(C)=CCCC(C)CCOC=O` (stereo not given): “inactive”.
The same measure, in the same setting: the same measure for `CCCCc1ccc2nc(NC(=O)OC)[nH]c2c1`: “inactive”; for `CCOC(=O)COc1ccc2c(c1)CC(NCC(O)c1cccc(Cl)c1)CC2` (stereo not given): “inactive”; for `O=C1N(c2ccccc2)c2ccccc2C1(Cc1ccncc1)Cc1ccncc1`: “inactive”.
